# Measured values published in article PMC4336329 (PLoS ONE, 2015).
# Hit rate of the full screen: of about 310,000 compounds, about 14,000 (4.5%) showed an effect of 50% or more. Effects have a minus sign here. The sample holds strong results, similar compounds and a random draw of the others, so the mix is not that of the screen.
# Target: human ether-à-go-go-related gene (hERG) potassium channel (human, UniProt Q12809)
# Test: primary screen, population patch clamp on CHO cells stably expressing hERG; higher = less effect of the substance
# 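Note: peak tail current of the secondary pulse compared with the same well before compound.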
# human ether-à-go-go-related gene (hERG) potassium channel, sequence (Q12809 whole entry, looked up): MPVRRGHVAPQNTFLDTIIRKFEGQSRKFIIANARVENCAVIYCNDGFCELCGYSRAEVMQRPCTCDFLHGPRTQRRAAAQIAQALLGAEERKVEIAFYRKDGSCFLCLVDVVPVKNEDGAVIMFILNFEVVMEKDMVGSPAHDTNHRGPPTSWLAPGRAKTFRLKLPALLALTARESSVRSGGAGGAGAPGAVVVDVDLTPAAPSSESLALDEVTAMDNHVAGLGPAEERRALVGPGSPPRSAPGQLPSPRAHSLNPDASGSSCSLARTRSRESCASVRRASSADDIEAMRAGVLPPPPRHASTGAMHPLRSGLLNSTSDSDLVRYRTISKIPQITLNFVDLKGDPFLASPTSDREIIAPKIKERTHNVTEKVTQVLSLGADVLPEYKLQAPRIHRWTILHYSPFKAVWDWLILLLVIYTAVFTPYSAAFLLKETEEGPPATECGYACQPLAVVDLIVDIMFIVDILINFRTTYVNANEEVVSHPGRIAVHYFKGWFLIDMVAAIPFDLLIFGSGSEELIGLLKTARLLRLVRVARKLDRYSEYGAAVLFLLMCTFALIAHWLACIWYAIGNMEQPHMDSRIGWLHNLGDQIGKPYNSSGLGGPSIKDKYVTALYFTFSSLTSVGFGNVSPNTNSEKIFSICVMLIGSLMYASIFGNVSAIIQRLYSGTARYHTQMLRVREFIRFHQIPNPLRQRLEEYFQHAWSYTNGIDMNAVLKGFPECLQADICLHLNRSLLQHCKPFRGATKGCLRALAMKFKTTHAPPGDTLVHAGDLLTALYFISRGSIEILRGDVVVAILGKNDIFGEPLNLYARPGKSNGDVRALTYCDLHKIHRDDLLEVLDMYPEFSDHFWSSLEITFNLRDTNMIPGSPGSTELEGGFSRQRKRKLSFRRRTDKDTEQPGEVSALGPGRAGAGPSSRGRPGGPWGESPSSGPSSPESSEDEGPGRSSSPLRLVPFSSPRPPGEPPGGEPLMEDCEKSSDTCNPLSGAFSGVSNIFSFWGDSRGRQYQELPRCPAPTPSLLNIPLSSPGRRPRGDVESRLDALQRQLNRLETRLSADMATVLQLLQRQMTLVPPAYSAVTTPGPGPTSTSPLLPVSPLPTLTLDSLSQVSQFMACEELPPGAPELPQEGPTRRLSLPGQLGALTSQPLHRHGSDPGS
row,SMILES,"hERG current change (%, negative = inhibition) at 10uM"
1,COCCCNC(=O)c1cccn2c(=O)c3cc4ccccc4cc3nc12,-42.2%
2,O=C(CCc1nc(-c2ccccc2)no1)NC1CCCCCC1,1.28%
3,COc1cc(-c2nc(CN3CCN(c4ncccn4)CC3)c(C)o2)ccc1F,-9.65%
4,O=C(CCN1CCN(C(c2ccccc2)c2ccccc2)CC1)N/N=C/c1ccc(O)cc1O,-53.1%
5,COc1cc(C)c(NC(=S)Nc2cccc(Cl)c2)cc1OC,6.72%
6,N#C/C(=C/c1ccc(-c2ccccc2[N+](=O)[O-])o1)C(=O)NCCN1CCCCC1,-69.1%
7,CCN(Cc1ccccc1)S(=O)(=O)c1ccc(C(=O)N(CCCN(C)C)c2nc3c(F)cccc3s2)cc1.Cl,-66.3%
8,COc1ccc(CN2CCN(C(C)C(=O)NC(C)c3ccc(F)cc3)CC2)cc1F (stereo not drawn),-62%
9,COC(=O)c1c(NC(=O)c2ccccc2)sc2c1CC(C)(C)NC2(C)C,-5%
10,COc1ccc(NC(=S)N2CCN(C/C=C/c3ccccc3)CC2)c(OC)c1,-64.2%
11,COc1ccc(CNC(=O)C2CCN(c3nn4c(=O)cc(C)nc4s3)CC2)cc1,-4.51%
12,O=C(Nc1cccc(Cl)c1N1CCOCC1)c1ccco1,-8.08%
13,COc1cc(-c2nc3cccc(C)n3c2NCC2CCCO2)ccc1O (stereo not drawn),-51.4%
14,Cn1c(=O)c2c(nc(-n3ccnc3)n2Cc2ccc([N+](=O)[O-])cc2)n(C)c1=O,-43.7%
15,COc1ccc2nc(SC)c(C#N)cc2c1,15.1%
16,CC(NCc1ccccc1Cl)C(O)c1ccccc1.Cl (stereo not drawn),4.31%
17,O=C(c1cc(F)ccc1F)C1CCCN(C(=O)c2ccc3nccnc3c2)C1 (stereo not drawn),-50.2%
18,CCCc1cc(=O)oc2c(C)c(OCC(=O)NCCN3CCOCC3)ccc12,-31.6%
19,O=[N+]([O-])c1ccccc1CNC1CCCc2ccccc21 (stereo not drawn),-5.95%
20,S=C(Nc1ccccc1)N1CCN(Cc2ccccc2)CC1,-4.13%
21,Cn1cc(CC(=O)N2CCN(c3ccccc3F)CC2)c2ccccc21,-9.66%
22,c1csc(-c2nc(NCCCN3CCOCC3)c3ccccc3n2)c1,-50.7%
23,CC(C)(C)N(Cc1cc2ccccc2[nH]c1=O)C(=O)C1CCCCC1,-11.9%
24,O=C1C2C3C=CC(C4CC34)C2C(=O)N1c1cccc2ccccc12 (stereo not drawn),-0.113%

row,SMILES,"hERG current change (%, negative = inhibition) at 10uM"
1,COc1ccc(C2c3[nH]c4ccccc4c3CCN2CCCn2cccn2)cc1C (stereo not drawn),-38.9%
2,C=CCNC(=O)/C(=C\c1ccc([N+](=O)[O-])cc1)NC(C)=O,2.33%
3,Cc1sc(NC(=O)c2ccco2)c(C(c2cccnc2)N2CCCC2)c1C (stereo not drawn),-8.45%
4,CCCc1cc(=O)[nH]c(SC/C=C/c2ccccc2)n1,9.33%
5,CCOC(=O)C1CCN(CCC(=O)Nc2ccccc2)CC1,-19.7%
6,CC1CCCC/C1=N\NC(=S)Nc1cccnc1 (stereo not drawn),15.8%
7,COc1ccc(C(=O)Nc2ccc(NC(=O)c3ccccc3)cc2)cc1S(=O)(=O)N1CCOCC1,16.6%
8,COc1ccc(CCNC(=O)COc2ccc(-c3ccc(C)cc3)cc2)cc1OC,-9.64%
9,NS(=O)(=O)c1ccc(NC(=S)Nc2ccc(Br)c(Cl)c2)cc1,21.3%
10,FC(F)(F)c1ccccc1N1CC1c1ccncc1 (stereo not drawn),13.3%
11,COc1cc(NC(=O)c2cccc(Br)c2)nc(OC)n1,3.34%
12,C=CCn1c(SCc2cccc(F)c2)nc2cc(C(=O)N3CCC(C(N)=O)CC3)ccc2c1=O,-34.7%
13,c1ccc(CN2CCN(Cc3ccc4ccccc4c3)CC2)cc1,5.24%
14,COc1ccc(/C=N/NC(=O)c2ccoc2C)cc1OC,-9.75%
15,Cl.Fc1ccc(OCCCCN2CCOCC2)cc1,-4.81%
16,O=C(NCCCn1ccnc1)/C(=C/c1ccco1)NC(=O)c1ccco1,-45.6%
17,CCCc1cc(=O)oc2cc(OCC(=O)NCCCn3ccnc3)ccc12,-47.1%
18,COc1ccc(N2CCN(c3oc(-c4ccco4)nc3C#N)CC2)cc1,-47.9%
19,Cc1c(NC(=O)Cn2cc([N+](=O)[O-])cn2)c(=O)n(-c2ccccc2)n1C,11.7%
20,O=C(CN1CCC(NC(=O)Cc2ccccc2)CC1)Nc1ccccc1Br,-29.2%
21,COc1ccc(-c2csc3ncn(Cc4ccccc4)c(=O)c23)cc1,-0.922%
22,Cc1ccc(CNC(=O)CNC(=S)N(Cc2ccccc2)Cc2cccnc2)cc1,-19.8%
23,Brc1ccc(-c2noc(-c3ccccn3)n2)o1,2.68%
24,CC(=O)n1cc([C@H]2C=C(C(=O)O)O[C@@H](OCCCCO)C2)c2ccccc21,0.0595%

row,SMILES,"hERG current change (%, negative = inhibition) at 10uM"
1,COc1ccc(CN(C)CC(=O)c2c(N)n(Cc3ccccc3)c(=O)n(C)c2=O)c(OC)c1,-66.1%
2,CCCCCNc1nc(NCCCO)c(C#N)c2c1CN(C)CC2,-75.2%
3,CCOc1ccc(S(=O)(=O)N2CCN(C(=S)NCc3ccccc3)CC2)cc1,-18.2%
4,Cn1c(=O)c(=O)n(C)c2cc(S(=O)(=O)N3CC(=O)N(CCc4ccccc4)C(=O)C3)ccc21,19.4%
5,FC(F)(F)c1cccc(Cc2noc(CN3CCSCC3)n2)c1,0.814%
6,CC1=CC(C)(C)NC(=S)N1c1cc(C)cc(C)c1,10.5%
7,CCSc1nnc(-c2cccc(S(=O)(=O)N(CC)CC)c2)n1Cc1ccccc1,-62.6%
8,CN1CCN(CCNC(=O)c2ccc3nc(-c4ccc(F)cc4)c(-c4ccc(F)cc4)nc3c2)CC1,-50.6%
9,CC(NC(=O)c1ccc(Cl)c(S(=O)(=O)N2CCCCCC2)c1)c1cccnc1 (stereo not drawn),-52.3%
10,O=C(COc1ccccc1)Nc1ccccc1N1CCCCC1,2.27%
11,O=C(O)CCSc1nnc(-c2cccnc2)n1-c1ccccc1,11.2%
12,O=C(N/N=C/c1cc([N+](=O)[O-])ccc1O)C1CC1,9.47%
13,O=C(Cn1nnc(-c2ccccc2F)n1)OCC(=O)c1ccccc1,10.9%
14,O=C(O)CSc1nc2ccc(C(=O)c3ccccc3)cc2[nH]1,17.2%
15,O=C(CSc1ncccn1)NCc1ccc2c(c1)OCO2,11.9%
16,CCOC(=O)c1cc2[nH]c3ccccc3c2[n+](-c2ccc([N+](=O)[O-])cc2)c1C.[Cl-],-77.8%
17,Cc1nccn1CCN(C)Cc1cn(Cc2ccccc2)nc1-c1ccc2c(c1)OCO2,-60%
18,CCOC(=O)C1=C(C)OC(N)=C(C#N)C1c1cc(OC)c2c(c1)OCO2 (stereo not drawn),-20.6%
19,O=C(Cn1c(=O)oc2ccccc21)c1ccccc1,-5.11%
20,COc1ccc(/C=C/C(=O)NCCNC(=O)c2ccccc2)cc1OC,-8.61%
21,CC(C)/C=C1\CCc2c([nH]c3ccccc23)C1=O,9.91%
22,Cc1cccc(NC(=O)CN2CCC(C(=O)c3ccc4c(c3)OCCO4)CC2)c1,-54.2%
23,CN(C)CCCN(C(=O)c1ccc(S(=O)(=O)N2CCCC2)cc1)c1nc2c(F)cc(F)cc2s1.Cl,-44.3%
24,COc1cc(CN2CCN(Cc3ccccc3C(F)(F)F)CC2)cc(OC)c1OC.O=C(O)C(=O)O,-8.28%

row,SMILES,"hERG current change (%, negative = inhibition) at 10uM"
1,COC(CNC(=O)c1cn(C)c2ccc(S(=O)(=O)N(C)C3CCCCC3)cc2c1=O)OC,-21.5%
2,C=CCn1cc(C(=O)OC)c(=O)c2cc(S(=O)(=O)N3CCC(C)CC3)ccc21,-39%
3,C=CCn1cc(C(=O)NCc2ccc(Cl)cc2)c(=O)c2cc(S(=O)(=O)N(CC)CC)ccc21,-22.5%
4,CCN(CC)CCN(C(=O)c1cc2ccccc2cc1OC)c1nc2ccc(F)cc2s1.Cl,-11.8%
5,Cc1ccc2c(c1)N(C(=O)CCC(=O)NCc1cccc(F)c1)CCO2,-5.21%
6,O=C(O)c1cncc(Br)c1,27.3%
7,CCOc1cc(-c2noc(CCC(=O)NCCc3ccccc3)n2)ccc1OC,1.79%
8,O=C(Nc1cc(Cl)ccc1-n1cncn1)c1cc(S(=O)(=O)N2CCOCC2)ccc1F,-34.7%
9,COc1ccc(N2CCN(c3nc(-c4cccs4)nc4ccccc34)CC2)cc1,14.4%
10,O=C(O)c1cccnc1Nc1ccc(Cl)cc1,25%
11,c1ccc(N2CCN(c3nc4ccccc4[nH]3)CC2)nc1,-64.4%
12,O=C(CCCn1c(=O)c2ccccc2n(Cc2cccc(F)c2)c1=O)NC1CCN(Cc2ccccc2)CC1,-68.6%
13,CC(NC(=O)c1ccc(C#N)cc1)C1CC2CCC1C2 (stereo not drawn),-58.8%
14,OC1(c2cccs2)CN(c2ccc(Br)cc2)C2=[N+]1CCCS2.[Br-] (stereo not drawn),-72.1%
15,CCOC(=O)c1cccc(NC(=O)C2CCCO2)c1 (stereo not drawn),4.7%
16,NC(=O)c1ccc(NC(=O)CCCc2nc(-c3ccccc3Cl)no2)cc1,18.4%
17,COc1cc2c(cc1OC)CN(C(=O)/C=C/c1cccc([N+](=O)[O-])c1)CC2,-31.2%
18,CCOC(=O)C1CCCN(C(=O)c2cc(-c3ccc(F)cc3)nc3ccccc23)C1 (stereo not drawn),-33.8%
19,Cc1cccc(Nc2ncnc3ccccc23)c1.Cl,-5.93%
20,Cc1ccc(-n2nnnc2SCC(=O)NC2CCCc3ccccc32)c(C)c1 (stereo not drawn),-7.69%
21,CC(=NCc1ccco1)c1c(O)n(-c2ccccc2)c(=O)[nH]c1=O,4.82%
